Test systems include SR leukemia; RPMI-8226 leukemia; OVCAR-8 ovarian; OVCAR-5 ovarian; OVCAR-4 ovarian; SK-OV-3 ovarian; IGROV1 ovarian; OVCAR-3 ovarian; HS 578T breast; NCI/ADR-RES ovarian.
Holding throughout (experiment): NCI-60 one-dose screen, 48 h (100 = growth as untreated, 0 = no growth, -100 = all killed)
Common to all, as to details: 10 µM

Compounds without any hit were thinned out: in the full panel of roughly 83,000, 20% have a hit.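 How to read the values: 0–100, growth inhibition (40 = 60% inhibited); 0, no net growth; -100 to 0, cell death (-40 = 40% of starting cells died; -100 = all dead).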 Values without a mark were called inactive. Activity calls are given as the source filed them. The calls were made as follows: active = growth percent below 10; inactive = the rest.

Regarding `CN1C(C(=O)Nc2ccccn2)=C(O)c2sc(Cl)cc2S1(=O)=O`, the growth was 96.1% in the assay with SR leukemia; 94.5% in the assay on RPMI-8226 leukemia; 95.9% in the assay with OVCAR-8 ovarian; 104% in the assay on OVCAR-5 ovarian; 106% in the assay on OVCAR-4 ovarian; 104% in the assay on SK-OV-3 ovarian. Also, the growth in the assay with IGROV1 ovarian is 99.6%; in the assay with OVCAR-3 ovarian, 105%; with HS 578T breast, 98.5%; with NCI/ADR-RES ovarian, 95.4%.

With `Cc1ccc(NC(=O)N2CCCCC2)cc1[N+](=O)[O-]`, the growth with SR leukemia was 39.3%; with RPMI-8226 leukemia it was 41.7%; in the assay with OVCAR-8 ovarian it was 72.2%; in the assay with OVCAR-5 ovarian, 101%; in the assay with OVCAR-4 ovarian, 111%; in the assay on SK-OV-3 ovarian it was 112%. Besides, the growth is 87.3% in the assay with IGROV1 ovarian, 115% in the assay with OVCAR-3 ovarian, 54.8% in the assay with HS 578T breast and 95.4% in the assay with NCI/ADR-RES ovarian.

Regarding `COc1ccc(/C(C#N)=C/c2ccccc2OC)cc1`, the growth in the assay on SR leukemia was 34.7%; in the assay with RPMI-8226 leukemia, 52.3%; in the assay on OVCAR-8 ovarian, 53.5%; with OVCAR-5 ovarian, 55.5%; in the assay on OVCAR-4 ovarian, 89.9%; with SK-OV-3 ovarian, 33.2%. Besides, the growth with IGROV1 ovarian was 31.9%; in the assay on OVCAR-3 ovarian, 25.8%; in the assay with HS 578T breast, 47.8%; with NCI/ADR-RES ovarian, -0.0917% (active).

With `COc1ccc(Cl)cc1Nc1nc(C(F)(F)F)ccc1C(=O)N/N=C/c1ccc(Cl)cc1`, the growth was -0.906% (active) in the assay with SR leukemia; 20.4% with RPMI-8226 leukemia; 46.8% in the assay with OVCAR-8 ovarian; 57.2% with OVCAR-5 ovarian; 27.6% in the assay with OVCAR-4 ovarian; 44.5% with SK-OV-3 ovarian. Moreover, the growth in the assay with IGROV1 ovarian was 45.2%; in the assay with OVCAR-3 ovarian, -34.7% (active); in the assay with HS 578T breast, 3.13% (active); with NCI/ADR-RES ovarian, 41%.

As for `COc1ccc(-c2cc(-c3ccc(Cl)cc3)nc(SCCCC(=O)NO)n2)cc1OC`, the growth in the assay on SR leukemia was 19.7%; in the assay with RPMI-8226 leukemia, -6.19% (active); in the assay with OVCAR-8 ovarian, 13.5%; in the assay with OVCAR-5 ovarian, 1.46% (active); in the assay with OVCAR-4 ovarian it was 19.1%; in the assay on SK-OV-3 ovarian it was 0.0102% (active). For the same compound, the growth with IGROV1 ovarian was -1.77% (active); with OVCAR-3 ovarian it was 6.86% (active); in the assay on HS 578T breast, 29.2%; in the assay on NCI/ADR-RES ovarian it was -30.6% (active).

As to `O=C(CN1CCN(C(=O)c2ccccc2)CC1)Nc1ccccc1SCc1ccccc1`, the growth was 71% with SR leukemia; 68.3% in the assay on RPMI-8226 leukemia; 87.3% in the assay with OVCAR-8 ovarian; 96.4% with OVCAR-5 ovarian; 77.2% in the assay on OVCAR-4 ovarian; 89.5% in the assay with SK-OV-3 ovarian. Besides, the growth in the assay on IGROV1 ovarian was 84.2%; with OVCAR-3 ovarian it was 91.5%; with HS 578T breast it was 83.9%; with NCI/ADR-RES ovarian it was 78.4%.

On to `O=C(Nc1ccc(F)cc1)c1cc2ccccc2cc1O`, for which the growth in the assay with SR leukemia is 43.2%; with RPMI-8226 leukemia, 37.9%; in the assay with OVCAR-8 ovarian, 82.7%; in the assay with OVCAR-5 ovarian it was 100%; in the assay on OVCAR-4 ovarian it was 57.8%; in the assay with SK-OV-3 ovarian, 52.2%. For the same compound, the growth with IGROV1 ovarian was 68.4%; in the assay with OVCAR-3 ovarian, 84.6%; with HS 578T breast it was 87.9%; in the assay on NCI/ADR-RES ovarian, 75.9%.

For the compound `CCOC(=O)c1cc(C(=O)c2cc(OC)c(OC)c(OC)c2)n2c1ccc1c3cccnc3ccc12`, the growth in the assay on SR leukemia was 17.5%; in the assay on RPMI-8226 leukemia it was 61.8%; in the assay with OVCAR-8 ovarian, 56.2%; in the assay with OVCAR-5 ovarian it was 91.9%; in the assay with OVCAR-4 ovarian, 89.7%; with SK-OV-3 ovarian, 78.1%. Further, the growth in the assay with IGROV1 ovarian is 67.8%; with OVCAR-3 ovarian, 61.5%; in the assay with HS 578T breast it was 72.8%; in the assay with NCI/ADR-RES ovarian it was 33.9%.

With `CC(C)(C)OC(=O)CC(S(=O)(=O)c1ccccc1)S(=O)(=O)c1ccccc1`, the growth in the assay with SR leukemia was 77.9%; in the assay with RPMI-8226 leukemia, 99.3%; in the assay on OVCAR-8 ovarian, 101%; in the assay with OVCAR-5 ovarian it was 98.8%; in the assay on OVCAR-4 ovarian it was 107%; in the assay on SK-OV-3 ovarian, 101%. The growth in the assay with IGROV1 ovarian is 114%; in the assay with OVCAR-3 ovarian it was 48.3%; in the assay with HS 578T breast, 102%; in the assay on NCI/ADR-RES ovarian, 107%.

For the compound `Cc1ccc(-n2nnnc2N)c(C)c1`, the growth in the assay with SR leukemia is 112%; in the assay with RPMI-8226 leukemia, 109%; with OVCAR-8 ovarian, 108%; in the assay with OVCAR-5 ovarian it was 107%; with OVCAR-4 ovarian it was 99%; in the assay on SK-OV-3 ovarian, 113%. In addition, the growth in the assay on IGROV1 ovarian is 123%; with OVCAR-3 ovarian, 113%; with HS 578T breast, 99%; in the assay with NCI/ADR-RES ovarian, 105%.

As for `CCCCC/C=C/C/C=C/CCCCCCCC1=NC(C)(C)CN1C(C)C`, the growth is 2.99% (active) in the assay with SR leukemia; -35.7% (active) in the assay with RPMI-8226 leukemia; 28.3% in the assay with OVCAR-8 ovarian; 62.9% in the assay on OVCAR-5 ovarian; 27.2% in the assay with OVCAR-4 ovarian; 68.1% with SK-OV-3 ovarian. The growth with IGROV1 ovarian is 8.27% (active); with OVCAR-3 ovarian it was 17.4%; in the assay with HS 578T breast, 26.7%; in the assay with NCI/ADR-RES ovarian, 37.1%.

In the case of `CN(C)CCCOc1ccccc1NC1=C(Cl)C(=O)C(Nc2ccccc2OCCCN(C)C)=C(Cl)C1=O`, the growth in the assay with SR leukemia is -4.17% (active); in the assay with RPMI-8226 leukemia it was -40.3% (active); with OVCAR-8 ovarian it was -84.3% (active); in the assay on OVCAR-5 ovarian it was -60.1% (active); in the assay with OVCAR-4 ovarian, -98.7% (active); in the assay on SK-OV-3 ovarian, -24.3% (active). The growth was -44.8% (active) in the assay on IGROV1 ovarian, -90.5% (active) in the assay on OVCAR-3 ovarian, 10.8% in the assay on HS 578T breast and 78.5% in the assay on NCI/ADR-RES ovarian.

Consider `CN1CCN(C2=Nc3ccccc3Oc3ccc(Cl)cc32)CC1`, for which the growth with SR leukemia was 76.9%; in the assay on RPMI-8226 leukemia, 99.5%; in the assay with OVCAR-8 ovarian, 107%; with OVCAR-5 ovarian, 96.1%; with OVCAR-4 ovarian, 84.3%; in the assay with SK-OV-3 ovarian it was 117%. The growth in the assay with IGROV1 ovarian was 97.2%; in the assay with OVCAR-3 ovarian, 104%; in the assay on HS 578T breast, 104%; in the assay on NCI/ADR-RES ovarian, 98%.
